Out of some 69,000 compounds screened, about 8,600 (12%) showed an effect of 50% or more. For the sample, strong results were picked, then their nearest neighbours and some compounds at random.
test system: Plasmodium berghei; experiment: Screen against P. berghei liver stage (PbLuc), transformed with Luciferase, at 10uM; format: functional, HepG2; details: tested at 10 uM

SMILES	INHIBITION [%]
Cc1nn(CCO)cc1CN1CCC(C(C)N2CCCC2)CC1 (stereo unspecified)	32.5
CC(O)CN1CCN(Cc2coc(-c3ccccc3)n2)CC1 (stereo unspecified)	1.45
CC(C)n1nccc1CN1Cc2nccn2CC1c1ccccc1 (stereo unspecified)	7.39
COCCNC(=O)C1(Cc2ccccc2-c2ccncc2)CCOCC1	40
Cn1ccc(C(=O)N2CCN(c3ccccn3)CC2)cc1=O	36.1
Cc1cc(CN(C)C(=O)CN2CC3(CCNCC3)OC2=O)no1	-20.7
CC(=O)Nc1nc(C(=O)N2CCCC(c3cc(C)[nH]n3)C2)cs1 (stereo unspecified)	22.3
c1cc(CO[C@@H]2CC[C@H]3[C@H]2OCCN3Cc2ccoc2)ccn1	55.7
Cc1ccc(-c2cc(CNC(=O)N3CCC(O)CC3)on2)cc1	-25.8
Cc1cc2nc(-c3ccccc3)cc(NCC3CCS(=O)(=O)C3)n2n1 (stereo unspecified)	-24.6
c1cc(CNc2cnc(C3CCCN3)cn2)ccn1 (stereo unspecified)	3.03
COCCN1C[C@H]2CCN(C(=O)Nc3ccccc3C)CC[C@H]2S1(=O)=O	34.6
O=C(c1nc2c(o1)CN(CC1CC1)C2)N1CCCC1	18.5
CN(C)C(C(=O)N1Cc2ccccc2C1)c1ccccc1F (stereo unspecified)	50.8
Cc1nc(N)ncc1C(=O)N1CCCC(CCc2ccc(F)c(F)c2)C1 (stereo unspecified)	38.5
Cn1cnnc1C1CCCN(C(=O)COc2ccccc2Cl)C1 (stereo unspecified)	-37.7
CN(C)C(=O)C1CN(Cc2cscn2)CCN(S(C)(=O)=O)C1 (stereo unspecified)	37
COCCN1CCC(N(Cc2noc(C3CC3)n2)C(C)=O)C1 (stereo unspecified)	23.4
CC(=O)N1CCC(c2cnc(NC3CCOCC3)cn2)CC1	-20.6
Cc1cc(Cc2ccc(S(=O)(=O)N3CCSCC3)cc2)c(=O)[nH]n1	13.2
Fc1ccc(CN2CCC3(CCN(Cc4nccs4)CC3)C2)cc1	21.7
Cn1ccn2ncc(C(=O)NCc3cccnc3N3CCCC(O)C3)c12 (stereo unspecified)	28.8

SMILES	INHIBITION [%]
Cc1nc(-c2ccccc2)sc1CSCCS(C)(=O)=O	20.1
Cc1ccc(S(=O)(=O)NCC2CNCCOC2)cc1Cl (stereo unspecified)	-95.7
c1ccc(-c2cc(CNCCN3CCCC3)c3nnnn3c2)cc1	-5.71
CCCc1noc(CCC(=O)N2CCCC2Cn2cc(C)cn2)n1 (stereo unspecified)	-13.5
CCc1nnc2n1CCN(C(=O)C(C)Oc1ccc(C#N)cc1)C2 (stereo unspecified)	-48.3
CS(=O)(=O)CC(=O)N1C[C@H]2CCC[C@@]2(COCc2ccncc2)C1	31.2
Cc1noc(C)c1CN(C)C(=O)CCn1c(=O)n(C)c2ccccc21	-6.61
c1cncc(-c2noc(CNCC3CCCN3c3cccnn3)n2)c1 (stereo unspecified)	-7.81
Cc1noc(C)c1C(=O)N1Cc2ncn(C)c2C(COCC2CC2)C1 (stereo unspecified)	58.4
CN(Cc1noc(C(C)(C)C)n1)C1CCCN(c2cccnn2)C1 (stereo unspecified)	66.2
COCCN1CCC2(COCc3c(C)nc(N4CCOCC4)nc32)C1 (stereo unspecified)	-24.8
COCc1cc(CNC(=O)c2cccc3c2OCC3)n[nH]1	14.6
CS(=O)(=O)Nc1ccn(Cc2ccc(F)cc2Cl)n1	31.7
CC(=O)N1CCCN(C(=O)CCc2c(C)nc3ccnn3c2C)CC1	10
O=C(NCC1CCCO1)c1c(-n2cnnn2)sc2c1CCC2 (stereo unspecified)	-1.58
CCc1cc(N(C)Cc2nonc2C)nc(N2CCOCC2)n1	27.7
Cc1nnc([C@@]23CCO[C@@H]2CCN(S(C)(=O)=O)C3)o1	23.3
CCc1nnc(CN2CCOC(Cn3cc(C)cn3)C2)o1 (stereo unspecified)	15.5
Cc1ccc(C(C)NC(=O)N2CCNC(=O)CC2)cc1F (stereo unspecified)	42.3
Cc1nnsc1CN1C[C@H]2CC[C@@H](C1)N(Cc1c(C)noc1C)C2=O	-42.9
Cn1cc(C(=O)NCc2cn3c(n2)CN(CC2CCOCC2)CC3)cn1	9.54
Cc1cc(CNc2cccc(C(=O)N(C)c3ccccc3)c2)no1	45

SMILES	INHIBITION [%]
Cc1cc(C2CCCN2Cc2ccc(S(=O)(=O)N3CCCC3)o2)on1 (stereo unspecified)	19.2
O=C(c1ccccn1)N1CCc2ncc(Cn3cccn3)n2CC1	-14.2
O=C([C@@H]1C[C@@H]2CCN(C3CCOCC3)C[C@H]2O1)N1CCCC1	-9.26
O=C(CCN1CCNCC1)N1CCC2(CC1)c1ccccc1CC2O (stereo unspecified)	31.6
O=C1CC[C@@H](C(=O)N2CCc3[nH]nc(COc4cccc(Cl)c4)c3C2)N1	52.6
CC1CCN(c2ncc(C#N)c(N)n2)CC1	-10.3
CC(C)Nc1nc2c(cc1C(=O)NCC1CC1)CCN(C)CC2	34.1
Cn1cnnc1C1CCCN(C(=O)c2cc(-c3ccccc3)on2)C1 (stereo unspecified)	60
Cc1nc(-c2ccsc2)ccc1C(=O)NCCC(=O)N1CCCC1	49.6
O=C(C1CCCN(CCc2ccc3c(c2)CCO3)C1)N1CCCC1 (stereo unspecified)	6.11
CC(C)Oc1ncccc1CNC(=O)N1CCSCC1	9.14
CSCC[C@@H]1CN2CCC[C@H]2CN1Cc1coc2ccc(C)cc2c1=O	40.09
Cc1nn(C)cc1-c1cc(C(F)(F)F)nc(NC2CCN(C)CC2)n1	40.5
CC(C)CS(=O)(=O)N1CCC2(CC1)CCn1c(-c3cnn(C)c3)cnc12	5.41
CCn1ccc(CN(C)C(=O)CSc2nnc(N)s2)n1	22.6
COCCn1c2c(ccc1=O)CC(NCc1cnn(C)c1)CC2 (stereo unspecified)	55.7
CCc1nc(C)c(C(=O)N2CCCC(c3noc(C)n3)C2)s1 (stereo unspecified)	45.4
CCn1cc(NC(=O)c2c(C)nn(C)c2C)c(C(N)=O)n1	27.4
Cc1cc(N(Cc2cccs2)C2CC2)n2nc(C(F)(F)F)nc2n1	26.6
CC(=O)N1CCc2nnc(C3CCCCN3CC3CC3)n2CC1 (stereo unspecified)	3.91
O=C(Cc1c[nH]c(=O)[nH]c1=O)N1CCCCC1CCc1ccccc1 (stereo unspecified)	-28
Cc1cc(N2CCC(O)CC2)nc(C)n1	41

SMILES	INHIBITION [%]
CC(C)N1CCN(C(=O)c2ccc(Cn3ccccc3=O)o2)CC1	14.115
COc1ccc(C(=O)NC2CC2)c(OC2CCN(C(C)CO)CC2)c1 (stereo unspecified)	76.6
CN1CCC2(CC1)CN(C(=O)c1cnccn1)Cc1ccccc12	18.3
Cc1nn(CCO)cc1CN1CCCC1c1nc2c(C)cccc2[nH]1 (stereo unspecified)	71.1
CN(Cc1cnn(C)c1)C(=O)Nc1cccnc1-n1cccn1	-24.9
O=C(c1cccs1)N1CC[C@@H]2[C@H]1CCC(=O)N2c1ccccc1	40.3
O=C(c1ccno1)N1C[C@@H](F)[C@@H](OCc2nc3ccccc3o2)C1	56.3
CC(C)n1cc(C(=O)NCCCn2ccnc2)c2n[nH]c(=O)c-2c1	-7.57
CCn1ccc(-c2cc(NCCCOc3cccc(C)c3)nc(C)n2)n1	75.9
COC1C[C@@H]2CN(C(=O)c3cccc4c3OCCO4)C[C@@H]2C1 (stereo partly specified)	40.625
COC1COC2(CCN(Cc3ccc4c(c3)OCO4)CC2)C1 (stereo unspecified)	-39.3
Cc1cnc(C)c(N2CCC(c3nnc(CN(C)C)n3C3CC3)CC2)n1	77.8
Cc1nc(CN2CCCCC2CCc2cccs2)co1 (stereo unspecified)	24.9
Cc1nn(C)c2nc(N(Cc3ccncc3)CC3CCCO3)sc12 (stereo unspecified)	-24
Cc1ccc(OCC(=O)NS(=O)(=O)Cc2ccccc2)cc1	69.8
CNS(=O)(=O)Cc1cccc(CNc2ccc(C#N)cn2)c1	-55
O=C(O)c1ccccc1-c1ccc(CN2CCC(CO)CC2)cn1	9.98
CS(=O)(=O)N1Cc2ccccc2C2(CCN(C(=O)c3ccno3)CC2)C1	55.7
CCS(=O)(=O)N1Cc2cncn2CC(C(=O)NCC2CC2)C1 (stereo unspecified)	24
COc1cccc(Cl)c1C(C(=O)O)N(C)Cc1nnc(C)o1 (stereo unspecified)	52.2
Cc1noc(NC(=O)c2ccc(OC(F)(F)F)cc2)n1	87.6
O=C1NC2(Cc3ccccc31)CN(CC1CCCC1)C2	45.8

SMILES	INHIBITION [%]
CN1CCN(Cc2n[nH]c(=O)n2CC2CCCCC2)CC1	70.3
O=C1NC2(CCCN(C(=O)CCn3cccn3)C2)Oc2ccccc21 (stereo unspecified)	10.385
CC(C)C(NCc1ccc(Cn2cncn2)cc1)c1ccccc1 (stereo unspecified)	-1.33
CC(Cn1cncn1)NC(=O)NCc1csc(N(C)C)n1 (stereo unspecified)	23.6
CCCn1nc2c(cc1=O)CN(C(C)C(=O)Nc1nccs1)CC2 (stereo unspecified)	29.4
CN(CCO)C[C@@H]1CN(C2CCN(c3ccccc3Cl)CC2)C[C@@H]1CO	55.2
CCS(=O)(=O)N1C[C@@H]2C[C@H](C(=O)N(C)C)[C@H](C1)O2	22.2
Cc1nc2c(c(NC3CCN(Cc4ccccc4)CC3)n1)CCNCC2	-4.28
CC1(C)CC(N(Cc2ccccc2)Cc2cccnc2)CC(C)(C)N1	65.4
N#Cc1ccc(CN2CCN(c3ccncc3Cl)CC2=O)cc1	24.5
CCN(Cc1ccccc1O)CC1(C)Cc2c(N)nc(N)nc2O1 (stereo unspecified)	16.7
O=C1CC(N(C(=O)c2ccc(Cl)c(Cl)c2)C2CC2)C(=O)N1 (stereo unspecified)	31.8
Cn1cnc2c1C(COCC1CC1)CN(C(=O)Cc1ccsc1)C2 (stereo unspecified)	11.1
CC(C)Nc1nc2c(c(NC3CC3)n1)CCN(C1CCOCC1)CC2	23.1
O=c1ccc2c([nH]1)CCC(NS(=O)(=O)C1CC1)C2 (stereo unspecified)	32.5
c1ccc(CCN2C[C@@H]3OCCN(c4ncccn4)[C@@H]3C2)cc1	76.5
COc1ccc(C)cc1C(C)NC(=O)Cn1ccc(=O)n(C)c1=O (stereo unspecified)	-25.9
Cc1nc(CN(C)CC2CCCN(CCc3ccc(Cl)cc3)C2)n(C)n1 (stereo unspecified)	39.3

Source: ChEMBL document CHEMBL4513216, “Probing the Open Global Health Chemical Diversity Library for Multistage-Active Starting Points for Next-Generation Antimalarials” (ACS Infect Dis, 2020)
